# Results published in PubChem BioAssay (NCATS).
# Unmarked numbers belong to inactive results. Inconclusive results are not listed. A call without a number means that no potency is given here. The source made the active and inactive calls. Calls follow the shape of the dose curve; as a rule, active = well fitted curve in the direction sought with a large enough effect; inconclusive = small, poorly fitted or top-dose-only effect, or another doubt; inactive = no such curve, though single readings can be large; an effect the other way counts as inactive or inconclusive.
# Columns and labels:
# [1] = target: Cytochrome P450 3A4 (Homo sapiens) (UniProt P08684); assay: qHTS Assay for Inhibitors and Substrates of Cytochrome P450 3A4 (AID 884); also: nearly all actives have a fitted effect of over 50% in size; also: potency is read from the fitted curve at half-maximal effect
# Sequence of Cytochrome P450 3A4 (Homo sapiens) (P08684 whole entry, looked up): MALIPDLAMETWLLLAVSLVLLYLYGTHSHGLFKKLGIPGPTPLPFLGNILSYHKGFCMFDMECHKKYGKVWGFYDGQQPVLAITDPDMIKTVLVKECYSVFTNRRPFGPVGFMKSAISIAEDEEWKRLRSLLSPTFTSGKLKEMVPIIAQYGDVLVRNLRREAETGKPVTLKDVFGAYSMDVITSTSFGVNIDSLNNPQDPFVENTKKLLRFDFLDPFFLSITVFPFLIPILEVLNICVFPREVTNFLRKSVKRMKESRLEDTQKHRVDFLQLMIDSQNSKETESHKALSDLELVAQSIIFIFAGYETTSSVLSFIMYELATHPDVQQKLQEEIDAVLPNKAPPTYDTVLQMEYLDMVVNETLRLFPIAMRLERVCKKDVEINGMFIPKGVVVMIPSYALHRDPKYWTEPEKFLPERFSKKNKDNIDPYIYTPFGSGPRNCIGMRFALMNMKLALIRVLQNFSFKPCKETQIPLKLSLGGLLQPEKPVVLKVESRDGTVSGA
# Summary of the method: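 20 nM human CYP3A4 with 25 uM Luciferin-PPXE (at KM) in 200 mM KPO4, preincubated 10 min with compound; NADPH regeneration started a 60 min RT reaction. Luciferin detected by luminescence, normalized to 57 uM ketoconazole as full inhibition.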
# [2] = target: Cytochrome P450 3A4 (Homo sapiens) (UniProt P08684); assay: qHTS Assay for Activators of Cytochrome P450 3A4 (AID 885); also: nearly all actives have a fitted effect of over 65% in size
# Summary of the method: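 Human CYP3A4 (20 nM) with Luciferin-PPXE at 25 uM (its KM) in 200 mM KPO4; 10 min compound preincubation, then NADPH regeneration and 60 min reaction at RT. Luciferin read by luminescence; normalized to 57 uM ketoconazole full inhibition.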
# [3] = target: Ubiquitin carboxyl-terminal hydrolase 1 (Homo sapiens) (UniProt O94782); assay: Inhibitors of USP1/UAF1: Pilot qHTS (AID 504865); also: nearly all actives have a fitted effect of over 35% in size; also: potency is read from the fitted curve at half-maximal effect
# Sequence of Ubiquitin carboxyl-terminal hydrolase 1 (Homo sapiens) (O94782 whole entry, looked up): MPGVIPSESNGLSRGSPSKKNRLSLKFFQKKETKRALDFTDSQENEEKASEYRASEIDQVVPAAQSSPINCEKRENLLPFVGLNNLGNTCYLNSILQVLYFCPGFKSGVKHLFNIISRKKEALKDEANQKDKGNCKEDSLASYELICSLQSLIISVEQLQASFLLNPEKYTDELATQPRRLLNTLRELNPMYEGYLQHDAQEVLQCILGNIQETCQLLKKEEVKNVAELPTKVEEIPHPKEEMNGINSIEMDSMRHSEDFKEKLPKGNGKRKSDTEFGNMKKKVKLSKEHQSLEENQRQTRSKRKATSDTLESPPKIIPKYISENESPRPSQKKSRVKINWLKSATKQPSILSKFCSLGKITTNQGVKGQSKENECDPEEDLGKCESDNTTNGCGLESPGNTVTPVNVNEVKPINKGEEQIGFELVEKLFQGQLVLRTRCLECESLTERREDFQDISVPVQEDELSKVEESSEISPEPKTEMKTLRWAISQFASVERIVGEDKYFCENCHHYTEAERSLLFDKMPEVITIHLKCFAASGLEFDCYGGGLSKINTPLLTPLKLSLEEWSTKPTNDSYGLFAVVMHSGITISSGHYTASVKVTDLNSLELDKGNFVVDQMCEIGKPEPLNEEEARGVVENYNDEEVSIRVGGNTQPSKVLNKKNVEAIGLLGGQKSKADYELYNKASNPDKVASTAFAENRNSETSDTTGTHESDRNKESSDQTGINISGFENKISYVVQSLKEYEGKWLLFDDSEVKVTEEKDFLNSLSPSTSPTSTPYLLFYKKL
# Summary of the method: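 USP1/UAF1 complex at 1 nM preincubated 15 min at room temperature with compound, then Ub-Rho substrate added at 150 nM final. Fluorescence (480/540 nm) read kinetically in 50 mM HEPES pH 7.8, 0.5 mM EDTA, 1 mM TCEP, 0.1 mg/ml BSA, 0.01% Tween-20.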
# [4] = target: DNA dC->dU-editing enzyme APOBEC-3G (Homo sapiens) (UniProt Q9HC16); assay: qHTS for inhibitors of Vif-A3G interactions: Validation (AID 588379)
# Sequence of DNA dC->dU-editing enzyme APOBEC-3G (Homo sapiens) (Q9HC16 whole entry, looked up): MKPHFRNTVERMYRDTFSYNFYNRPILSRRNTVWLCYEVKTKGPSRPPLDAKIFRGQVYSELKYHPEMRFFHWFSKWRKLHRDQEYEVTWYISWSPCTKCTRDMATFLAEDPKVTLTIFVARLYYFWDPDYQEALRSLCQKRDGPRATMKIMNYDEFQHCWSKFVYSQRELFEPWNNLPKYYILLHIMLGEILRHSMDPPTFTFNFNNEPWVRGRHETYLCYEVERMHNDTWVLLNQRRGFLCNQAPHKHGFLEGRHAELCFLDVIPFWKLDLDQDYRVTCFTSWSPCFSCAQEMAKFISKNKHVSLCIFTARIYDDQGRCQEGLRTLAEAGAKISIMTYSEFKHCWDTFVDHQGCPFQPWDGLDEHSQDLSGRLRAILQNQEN
# Summary of the method: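 HeLa cells stably expressing Vif and A3G-eYFP, 700 cells/well, incubated overnight at 37 deg C, then exposed to compound overnight at 37 deg C. Inhibition of Vif-mediated degradation read as increased yellow fluorescence (Ex 488/Em 500-530) by laser-scanning cytometry.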
# [5] = qHTS profiling for inhibitors of Plasmodium falciparum proliferation (AID 504749); also: nearly all actives have a fitted effect of over 60% in size; details: P. falciparum in erythrocytes, SYBR Green DNA, 72 h, at 28.7 µM (top of the series)
# Summary of the method: (§1)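 Parasite proliferation within erythrocytes, 72 h exposure. Endpoint: SYBR Green I fluorescence after overnight lysis at room temperature. Controls: 0.29 uM artemisinin, DMSO.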
# 7G8 = assay: as above; details: P. falciparum in erythrocytes, SYBR Green DNA, 72 h; series mostly up to 28.7 µM
# Summary of the method: as §1
# ATS189 = assay: as above; details: P. falciparum in erythrocytes, SYBR Green DNA, 72 h; series mostly up to 28.7 µM
# Summary of the method: as §1
# CP185 = assay: as above; details: P. falciparum in erythrocytes, SYBR Green DNA, 72 h; series mostly up to 28.7 µM
# Summary of the method: as §1
# CP201 = assay: as above; details: P. falciparum in erythrocytes, SYBR Green DNA, 72 h; series mostly up to 28.7 µM
# Summary of the method: as §1
# CP238 = assay: as above; details: P. falciparum in erythrocytes, SYBR Green DNA, 72 h; series mostly up to 28.7 µM
# Summary of the method: as §1
# CP252 = assay: as above; details: P. falciparum in erythrocytes, SYBR Green DNA, 72 h; series mostly up to 28.7 µM
# Summary of the method: as §1
# CP265 = assay: as above; details: P. falciparum in erythrocytes, SYBR Green DNA, 72 h; series mostly up to 28.7 µM
# Summary of the method: as §1
# CP286 = assay: as above; details: P. falciparum in erythrocytes, SYBR Green DNA, 72 h; series mostly up to 28.7 µM
# Summary of the method: as §1
# CP305 = assay: as above; details: P. falciparum in erythrocytes, SYBR Green DNA, 72 h; series mostly up to 28.7 µM
# Summary of the method: as §1
# CP325 = assay: as above; details: P. falciparum in erythrocytes, SYBR Green DNA, 72 h; series mostly up to 28.7 µM
# Summary of the method: as §1
# FAB9 = assay: as above; details: P. falciparum in erythrocytes, SYBR Green DNA, 72 h; series mostly up to 28.7 µM
# Summary of the method: as §1
# PC15 = assay: as above; details: P. falciparum in erythrocytes, SYBR Green DNA, 72 h; series mostly up to 28.7 µM
# Summary of the method: as §1
# PC49 = assay: as above; details: P. falciparum in erythrocytes, SYBR Green DNA, 72 h; series mostly up to 28.7 µM
# Summary of the method: as §1
# [6] = Confirmation and Secondary Assay for Modulators of Hemoglobin Beta Chain Splicing at IVS2 654 locus (AID 910);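 also: per-well total GFP intensity by laser scanning cytometry after 2-day treatment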
# Summary of the method: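 HeLa cells stably carrying EGFP interrupted by mutant beta-globin IVS2-654 intron (CMV-driven) were treated with compound for 2 days at 37C; corrected splicing was scored as total peak GFP intensity per well (488 nm excitation, 500-520 nm emission).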
# [7] = Confirmation and Secondary Assay for Modulators of Hemoglobin Beta Chain Splicing at IVS2 705 locus (AID 930);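 also: HeLa cells stably expressing the EGFP-705 splicing reporter; GFP fluorescence per well restored by corrected splicing of the IVS2-705 intron in EGFP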
# Summary of the method: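 First, HeLa EGFP-705 cells are seeded at 500/well in Optimem with 2% FCS and left overnight. Next, compound or DMSO is added for 2 days. Finally wells are laser-scanned and total peak GFP intensity scored.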
compound,measurement,setting,value
O=C(/C=C/c1ccc(O)cc1)c1cccs1,Potency,[1],1.26 µM (active)
same,Potency,[2],inactive
same,Potency,[3],inactive
same,Potency,[4],inactive
O=C(O)c1ccccc1-c1c2cc(Br)c(=O)c(Br)c-2oc2c(Br)c(O)c(Br)cc12,Potency,[3],inactive
same,"activity, negative = inhibition",[5]; parasite line A,7.94%
same,"activity, negative = inhibition",[5]; parasite line B,-13.6%
same,Potency,7G8,inactive
same,Potency,ATS189,inactive
same,Potency,CP185,inactive
same,Potency,CP201,inactive
same,Potency,CP238,inactive
same,Potency,CP252,inactive
same,Potency,CP265,inactive
same,Potency,CP286,inactive
same,Potency,CP305,inactive
same,Potency,CP325,inactive
same,Potency,FAB9,inactive
same,Potency,PC15,inactive
same,Potency,PC49,inactive
C=CC1=C(C(=O)O)N2C(=O)[C@@H](NC(=O)C(N=O)c3csc(N)n3)[C@H]2SC1 (stereo partly drawn),Potency,[3],inactive
same,"activity, negative = inhibition",[5]; parasite line A,6.56%
same,"activity, negative = inhibition",[5]; parasite line B,16.7%
same,Potency,7G8,inactive
same,Potency,ATS189,inactive
same,Potency,CP185,inactive
same,Potency,CP201,inactive
same,Potency,CP238,inactive
same,Potency,CP252,inactive
same,Potency,CP265,inactive
same,Potency,CP286,inactive
same,Potency,CP305,inactive
same,Potency,CP325,inactive
same,Potency,FAB9,inactive
same,Potency,PC15,inactive
same,Potency,PC49,inactive
COc1cc2c(C(=O)c3ccccc3)c3c4c(cc(OC)c(OC)c4c2cc1OC)CCN3C,Potency,[1],1.26 µM (active)
same,Potency,[2],inactive
same,Potency,[3],25.1 µM (active)
same,Potency,[4],inactive
CNCC(=O)NC(CCCN=C(N)N)C(=O)NC(C(=O)NC(Cc1ccc(O)cc1)C(=O)NC(C(=O)NC(Cc1cnc[nH]1)C(=O)N1CCCC1C(=O)NC(C)C(=O)O)C(C)C)C(C)C (stereo not drawn),Potency,[3],inactive
same,"activity, negative = inhibition",[5]; parasite line A,15.8%
same,"activity, negative = inhibition",[5]; parasite line B,17.4%
same,Potency,7G8,inactive
same,Potency,ATS189,inactive
same,Potency,CP185,inactive
same,Potency,CP201,inactive
same,Potency,CP238,inactive
same,Potency,CP252,inactive
same,Potency,CP265,inactive
same,Potency,CP286,inactive
same,Potency,CP305,inactive
same,Potency,CP325,inactive
same,Potency,FAB9,inactive
same,Potency,PC15,inactive
same,Potency,PC49,inactive
COc1cccc2oc(-c3ccccc3)cc(=O)c12,Potency,[2],inactive
same,Potency,[3],inactive
same,Potency,[4],inactive
CC1O[C@@H](O[C@@H]2C(O)C[C@H](O[C@@H]3C(O)C[C@@H](OC4CC[C@@]5(C)C6CC[C@]7(C)C(C8=CC(=O)OC8)CC[C@@]7(O)C6CC[C@@H]5C4)OC3C)OC2C)CC(O)[C@H]1O (stereo partly drawn),Potency,[1],inactive
same,outcome,[6],inactive
same,outcome,[7],inactive
same,Potency,[3],inactive
COc1cc2ccc(=O)oc2c(OC)c1OC,Potency,[1],inactive
same,outcome,[6],inactive
same,Potency,[3],inactive
CC1(C)CC[C@]2(C(=O)O)CC[C@@]3(C)C(=CCC4[C@@]5(C)CCC(O)C(C)(C)C5CC[C@@]43C)C2C1 (stereo partly drawn),Potency,[1],inactive
same,outcome,[6],inactive
same,Potency,[3],inactive
CC1CC2C3CCC4=CC(=O)C=C[C@@]4(C)[C@]3(F)C(O)C[C@]2(C)[C@]1(O)C(=O)COP(=O)(O)O (stereo partly drawn),Potency,[2],inactive
same,outcome,[6],inactive
same,outcome,[7],inactive
same,Potency,[3],inactive
CC(=O)OC1CC2C(C)(C)C(=O)CC[C@]2(C)C2CC[C@]3(C)C(=CC(=O)OC3c3ccoc3)[C@]12C (stereo partly drawn),Potency,[1],6.31 µM (active)
same,Potency,[2],inactive
same,outcome,[6],inactive
same,Potency,[3],inactive
C[N+]1(C)C2CCC1CC(OC(=O)C(O)c1ccccc1)C2 (stereo not drawn),Potency,[1],inactive
same,outcome,[6],inactive
same,outcome,[7],inactive
same,Potency,[3],inactive
COc1ccc(-c2cc(=O)c3c(OC(C)=O)cc(OC(C)=O)cc3o2)cc1,Potency,[1],25.1 µM (active)
same,Potency,[2],inactive
same,outcome,[6],inactive
same,outcome,[7],inactive
same,Potency,[3],inactive
COc1ccc2c(=O)ccoc2c1,Potency,[1],inactive
same,outcome,[6],inactive
same,Potency,[3],inactive
Cc1cc(O)c(C)c(O)c1C(=O)O,Potency,[1],inactive
same,outcome,[6],inactive
same,Potency,[3],inactive
COc1ccc(-c2oc3ccccc3c(=O)c2O)cc1,Potency,[2],inactive
same,Potency,[3],inactive
same,Potency,[4],inactive
OCC(O)C(O)C(O)C(O)C(O)CO (stereo not drawn),Potency,[1],inactive
same,outcome,[6],inactive
same,Potency,[3],inactive
NC(Cc1cnc[nH]1)C(=O)Nc1ccc2ccccc2c1 (stereo not drawn),Potency,[1],2.51 µM (active)
same,Potency,[2],inactive
same,outcome,[6],inactive
same,outcome,[7],inactive
same,Potency,[3],inactive
NC(N)=N/N=C\c1c(Cl)cccc1Cl,Potency,[1],inactive
same,outcome,[6],inactive
same,outcome,[7],inactive
same,Potency,[3],inactive
COc1c2ccoc2cc2oc(C)cc(=O)c12,Potency,[1],3.16 µM (active)
same,Potency,[2],inactive
same,outcome,[6],inactive
same,outcome,[7],inactive
same,Potency,[3],inactive
COC(=O)CCC(C)C1CCC2C3C(C[C@H](O)C12C)C1(C)CC[C@@H](O)CC1C[C@H]3O (stereo partly drawn),Potency,[2],inactive
same,Potency,[3],inactive
same,Potency,[4],inactive
CN(C)c1ccc(O)c2c1C[C@@H]1C[C@H]3C(N(C)C)C(=O)C(C(N)=O)=C(O)[C@@]3(O)C(=O)C1=C2O (stereo partly drawn),Potency,[2],inactive
same,outcome,[6],inactive
same,outcome,[7],inactive
same,Potency,[3],inactive
O=c1c(-c2ccc(O)cc2)coc2c(C3OC(CO)C(O)C(O)C3O)c(O)ccc12 (stereo not drawn),Potency,[1],inactive
same,outcome,[6],inactive
same,Potency,[3],inactive
CC1CCC2C(C)(C)C3CC12CC[C@]3(C)O (stereo partly drawn),Potency,[1],inactive
same,outcome,[6],inactive
same,Potency,[3],inactive
CCC1OC(=O)C(C)[C@@H](O[C@H]2C[C@@](C)(OC)C(O)C(C)O2)C(C)[C@@H](O[C@@H]2OC(C)CC(N(C)C)C2O)[C@@](C)(O)CC(C)C2NC(COCCOC)O[C@H](C2C)[C@@]1(C)O (stereo partly drawn),Potency,[1],inactive
same,outcome,[6],inactive
same,Potency,[3],inactive
